# Results published in the supplement of paper PMC9262897, “Low-cost anti-mycobacterial drug discovery using engineered E. coli” (Nature Communications, 2022).
# Structures can show the parent of a compound that is named as a salt. ± gives the standard deviation of the averaged measurements.
# Test system: E. coli TESEC Alr+ wild-type control
# Assay: growth (OD600 after 10 h); higher = more growth (less inhibition)
# Settings: compound 0.1 mM; raw OD600 reference: median of DMSO wells 0.241, cell-free background 0.041
# Experimental: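 TESEC Mtb Alr E. coli, or the Alr+ wild-type control, in 384-well plates with Prestwick library compounds at 0.1 mM and 1% DMSO, across arabinose induction levels of 1E3 to 1E7 nM. Growth is read as OD600 after 10 h at 37 °C in triplicate biological replicates.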
row,SMILES,growth
1,O=C1[C@H]2CCCC[C@H]2C(=O)N1CCCCN1CCN(c2nsc3ccccc23)CC1 [Perospirone],0.131 ± 0.0041
2,CN1CCCC(CC2c3ccccc3Sc3ccccc32)C1 (stereo not drawn) [Metixene hydrochloride],0.0422 ± 0.00059
3,C[C@H]1O[C@H](O[C@H]2[C@H](O)[C@@H](O)[C@@H](O[C@@H]([C@H](O)[C@@H](O)C=O)[C@H](O)CO)O[C@@H]2CO)[C@H](O)[C@@H](O)[C@@H]1N[C@H]1C=C(CO)[C@@H](O)[C@H](O)[C@H]1O [Acarbose],0.261 ± 0.0036
4,O=C(Oc1cccc2cccnc12)c1ccccc1 [Benzoxiquine],0.222 ± 0.0051
5,O=P(O)(O)C(O)(Cn1ccnc1)P(=O)(O)O [Zoledronic acid hydrate],0.241 ± 0.0059
6,Clc1ccc(COC(Cn2ccnc2)c2ccc(Cl)cc2Cl)c(Cl)c1 (stereo not drawn) [Miconazole],0.0977 ± 0.098
7,CC[N+](CC)(CC)CCC(O)(c1ccccc1)C1CCCCC1 (stereo not drawn) [Tridihexethyl chloride],0.2104 ± 0.0021
8,COc1ccc(-c2ccc3cc(C(=O)O)ccc3c2)cc1C12CC3CC(CC(C3)C1)C2 [Adapalene],0.2339 ± 0.00031
9,CC1=Nc2ccc(Cl)cc2S(=O)(=O)N1 [Diazoxide],0.244 ± 0.013
10,COCCCOc1ccnc(C[S+]([O-])c2nc3ccccc3[nH]2)c1C (stereo not drawn) [Rabeprazole Sodium salt],0.186 ± 0.0019
11,O=C(O)c1cc(/N=N/c2ccc(S(=O)(=O)Nc3ccccn3)cc2)ccc1O [Sulfasalazine],0.274 ± 0.0048
12,"Cc1c(O)c(=O)n(-c2ccccc2)n1C [Antipyrine, 4-hydroxy]",0.2468 ± 0.00085
13,C[C@]12C[C@H](O)[C@H]3[C@@H](CCC4=CC(=O)CC[C@@]43C)[C@@H]1CC[C@@H]2C(=O)CO [Corticosterone],0.143 ± 0.0016
14,CC(CN(C)C)CN1c2ccccc2Sc2ccccc21 (stereo not drawn) [Trimeprazine tartrate],0.184 ± 0.019
15,C[C@@H]1C[C@H]2[C@@H]3C[C@H](F)C4=CC(=O)C=C[C@]4(C)[C@@]3(F)[C@@H](O)C[C@]2(C)[C@@]1(O)C(=O)COC(=O)C(C)(C)C [Flumethasone pivalate],0.207 ± 0.028
16,COc1cc(C)c(/C=C/C(C)=C/C=C/C(C)=C/C(=O)O)c(C)c1C [Acitretin],0.227 ± 0.0077
17,CC(=O)OCC1=C(C(=O)O)N2C(=O)[C@@H](NC(=O)Cc3cccs3)[C@H]2SC1 [Cephalothin sodium salt],0.305 ± 0.0066
18,"CC(C)NCC(O)c1ccc(O)c(O)c1 (single isomer, unassigned; (+)) [(+)-Isoproterenol (+)-bitartrate salt]",0.211 ± 0.0042
19,CCC1(c2ccccc2)C(=O)NCNC1=O [Primidone],0.243 ± 0.011
20,CC(C)(C)C(=O)OCOC(=O)[C@@H]1N2C(=O)[C@@H](/N=C/N3CCCCCC3)[C@H]2SC1(C)C [Pivmecillinam hydrochloride],0.184 ± 0.0062
21,CC(C)N1CCN(c2ccc(OCC3COC(Cn4cncn4)(c4ccc(Cl)cc4Cl)O3)cc2)CC1 (stereo not drawn) [Terconazole],0.193 ± 0.011
22,Cc1cc(C(C)(C)C)c(O)c(C)c1CC1=NCCN1 [Oxymetazoline hydrochloride],0.236 ± 0.0092
23,Cc1ccc(O)c([C@H](CCN(C(C)C)C(C)C)c2ccccc2)c1 [Tolterodine tartrate],0.163 ± 0.0078
24,CN1CCCN(C(c2ccccc2)c2ccc(Cl)cc2)CC1 (stereo not drawn) [Homochlorcyclizine dihydrochloride],0.189 ± 0.0068
25,NC[C@H]1CC[C@H](C(=O)O)CC1 [Tranexamic acid],0.254 ± 0.0017
26,Cc1cc(-c2ccccc2)nnc1NCCN1CCOCC1 [Minaprine dihydrochloride],0.227 ± 0.0047
27,COc1ccc(C[C@@H]2c3cc(OC)c(OC)cc3CC[N@+]2(C)CCC(=O)OCCCCCOC(=O)CC[N@@+]2(C)CCc3cc(OC)c(OC)cc3[C@H]2Cc2ccc(OC)c(OC)c2)cc1OC [Cisatracurium besylate],0.188 ± 0.0083
28,N#Cc1cc(NC(=O)C(=O)O)c(Cl)c(NC(=O)C(=O)O)c1 [Lodoxamide],0.264 ± 0.0031
